Test results reported in paper PMC6707232.

Legend:
Assay in all cases: cross-linking mass spectrometry
Conditions in all cases: not determined
COPS3 = COPS3 (UniProt Q9UNS2)
COPS7B = COPS7B (UniProt Q9H9Q2)
ELOB = ELOB (UniProt Q15370)
Chain of UniProt Q15370 (Q15370 whole entry): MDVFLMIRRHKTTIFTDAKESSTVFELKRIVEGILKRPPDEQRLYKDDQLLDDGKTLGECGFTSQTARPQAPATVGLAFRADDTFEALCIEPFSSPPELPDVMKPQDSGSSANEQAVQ

Chain of GPS1 (Q13098 whole entry): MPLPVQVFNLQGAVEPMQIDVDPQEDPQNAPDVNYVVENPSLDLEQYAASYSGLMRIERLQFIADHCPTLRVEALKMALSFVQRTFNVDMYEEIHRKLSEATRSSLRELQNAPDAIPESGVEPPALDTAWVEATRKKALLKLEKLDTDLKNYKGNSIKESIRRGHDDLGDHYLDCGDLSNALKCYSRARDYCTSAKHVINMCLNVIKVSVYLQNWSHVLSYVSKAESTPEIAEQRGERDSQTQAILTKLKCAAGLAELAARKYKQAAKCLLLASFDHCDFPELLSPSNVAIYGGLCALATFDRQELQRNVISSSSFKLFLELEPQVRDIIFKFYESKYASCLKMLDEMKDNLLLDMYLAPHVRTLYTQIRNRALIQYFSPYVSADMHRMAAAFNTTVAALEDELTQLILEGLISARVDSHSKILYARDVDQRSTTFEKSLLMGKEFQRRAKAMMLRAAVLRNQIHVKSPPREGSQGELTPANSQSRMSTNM
Chain of UniProt Q9UNS2 (Q9UNS2 whole entry): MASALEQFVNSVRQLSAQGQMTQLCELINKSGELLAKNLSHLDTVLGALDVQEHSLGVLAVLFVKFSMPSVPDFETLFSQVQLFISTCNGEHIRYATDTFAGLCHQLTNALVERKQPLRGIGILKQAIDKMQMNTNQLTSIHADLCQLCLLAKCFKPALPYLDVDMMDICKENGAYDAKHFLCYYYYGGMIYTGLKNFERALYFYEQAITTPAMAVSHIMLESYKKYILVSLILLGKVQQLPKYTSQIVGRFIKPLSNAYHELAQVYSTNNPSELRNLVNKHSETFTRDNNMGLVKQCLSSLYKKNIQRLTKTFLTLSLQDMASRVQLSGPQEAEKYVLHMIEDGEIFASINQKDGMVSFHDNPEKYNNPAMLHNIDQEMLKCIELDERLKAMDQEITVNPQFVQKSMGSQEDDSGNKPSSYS
Chain of COPS2 (P61201 whole entry): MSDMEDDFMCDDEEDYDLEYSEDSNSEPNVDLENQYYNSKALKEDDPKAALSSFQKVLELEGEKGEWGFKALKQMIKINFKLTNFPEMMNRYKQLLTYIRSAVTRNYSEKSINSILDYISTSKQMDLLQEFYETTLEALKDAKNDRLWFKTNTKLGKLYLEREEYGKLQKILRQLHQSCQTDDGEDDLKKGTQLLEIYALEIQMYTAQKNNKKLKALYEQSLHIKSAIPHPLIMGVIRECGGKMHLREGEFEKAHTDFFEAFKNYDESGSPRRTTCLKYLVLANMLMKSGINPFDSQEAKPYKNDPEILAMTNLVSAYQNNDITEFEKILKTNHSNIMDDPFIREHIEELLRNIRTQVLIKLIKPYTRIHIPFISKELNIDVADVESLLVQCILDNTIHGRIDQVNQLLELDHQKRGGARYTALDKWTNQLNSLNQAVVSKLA
Chain of UniProt Q9H9Q2 (Q9H9Q2 whole entry): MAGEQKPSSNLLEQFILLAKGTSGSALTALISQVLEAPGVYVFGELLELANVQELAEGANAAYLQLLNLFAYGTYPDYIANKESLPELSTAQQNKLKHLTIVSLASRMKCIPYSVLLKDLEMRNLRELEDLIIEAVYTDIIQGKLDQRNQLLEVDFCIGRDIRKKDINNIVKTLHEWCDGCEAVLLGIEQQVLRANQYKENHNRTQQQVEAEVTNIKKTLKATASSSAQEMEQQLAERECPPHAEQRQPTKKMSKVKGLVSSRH

Substance | cross-linked residues (COPS3) | cross-linked residues (COPS7B) | cross-linked residues (ELOB)
COPS2, P61201 | K426 - K243 | K426 - K199 | 
GPS1, Q13098 | K467 - K406 |  | K158 - K19
